Experimental data reported in PubChem BioAssay AID686954 (Sanford-Burnham Center for Chemical Genomics, 2013).
The whole screen tested about 30,000 compounds, of which about 240 (0.8%) were called active.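 Rule for the calls: active = at 10 µM dose, at least 30% inhibition, measured as corrected fluorescence normalized to stimulator and neutral control wells; inactive = the rest.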 The sample as a whole holds a higher share of actives than the screen did.

target: Protein artemis (Homo sapiens) (UniProt Q96SD1); assay: blockers of Artemis DNA hairpin overhang cleavage – biochemical, fluorescence intensity, FAM/BHQ-1 hairpin substrate, primary screen (AID 686954); conditions: recombinant Artemis, quenched FAM hairpin cleavage fluorescence; at 10 µM; active compounds read high
Sequence (Q96SD1 whole entry, looked up): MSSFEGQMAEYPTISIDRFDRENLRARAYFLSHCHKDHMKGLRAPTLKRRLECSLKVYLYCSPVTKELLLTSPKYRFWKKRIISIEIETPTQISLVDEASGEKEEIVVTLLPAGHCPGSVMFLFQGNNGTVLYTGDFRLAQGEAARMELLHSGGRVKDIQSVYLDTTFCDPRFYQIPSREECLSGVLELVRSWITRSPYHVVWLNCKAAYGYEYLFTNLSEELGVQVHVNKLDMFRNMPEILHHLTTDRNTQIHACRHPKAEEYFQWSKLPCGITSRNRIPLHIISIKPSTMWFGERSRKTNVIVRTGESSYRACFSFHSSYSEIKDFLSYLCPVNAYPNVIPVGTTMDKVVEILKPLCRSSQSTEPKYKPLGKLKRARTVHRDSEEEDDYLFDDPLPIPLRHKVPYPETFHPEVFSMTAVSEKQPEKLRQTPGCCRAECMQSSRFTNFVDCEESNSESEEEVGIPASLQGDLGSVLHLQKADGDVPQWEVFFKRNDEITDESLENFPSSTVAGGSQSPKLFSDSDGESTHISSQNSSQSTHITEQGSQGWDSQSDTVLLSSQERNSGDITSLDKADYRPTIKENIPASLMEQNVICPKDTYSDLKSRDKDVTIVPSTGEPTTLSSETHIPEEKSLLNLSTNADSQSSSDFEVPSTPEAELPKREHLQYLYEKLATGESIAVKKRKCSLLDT

inhibition, inactive:
Cc1c(NC(=O)c2cc(-c3ccc(Cl)s3)nc3ccccc23)c(=O)n(-c2ccccc2)n1C 11.2%
O=C(/C=C/Nc1ccccc1OC(F)(F)F)C(F)(F)F -11.1%
CCOC(=O)Nc1sc(C(=O)N(C)C)c(C)c1C(=O)OCC 7.1%
O=C1CC(C(F)(F)C(F)(F)C(F)(F)C(F)(F)F)=Nc2ccccc2N1 -10.2%
COc1ccc(C(=O)Nc2ccccc2C(=O)N/N=C/c2ccc(O)c(OC)c2)cc1 3.38%
COc1ccc(CCN2C(=O)C3CC=C(C)CC3C2=O)cc1OC (centres undefined) -6.71%
CC(=O)N/C(=C/c1ccc(Cl)cc1)C(=O)NCCc1c[nH]c2ccccc12 -1.86%
C=CCNc1cnn(-c2ccc(C)cc2)c(=O)c1Cl 3.95%
C/C(=N\NC(=O)c1ccccc1C)c1ccc(N2CCOCC2)cc1 0.87%
CC(=O)NNc1cc(=O)c2c(=O)n(C)c(=O)n(C)c2[nH]1 1.01%
CN(C)CCNC(=O)Nc1cccc(Cl)c1Cl -0.2%
CC(C)C(c1nnnn1CCc1ccccc1)N1CCN(C(=O)c2ccco2)CC1 (centres undefined) -0.73%
O=C(CSc1nnc(-c2ccco2)n1-c1ccccc1)NCCc1ccccc1 5.03%
CC(C)NC(=O)C(=O)NCCCOC(C)C -3.28%
COc1ccc(Cc2nnnn2CC(=O)O)cc1 3.92%
COc1ccc(/C(O)=C2/C(=O)C(=O)N(c3nc(C)c(C)s3)C2c2ccco2)cc1 (centres undefined) 8.17%
O=C(NCC1CCCO1)c1ccc2ccccc2n1 (centres undefined) 1.24%
C=CCn1c(SCC(=O)c2c(N)n(C)c(=O)n(C)c2=O)nc2sc(CC)cc2c1=O 9.01%
NC(=O)C1CCN(C(=O)c2ccc(C(F)(F)F)cc2)CC1 -5.95%
O=C(N/N=C/c1ccsc1)c1cc(O)cc(O)c1 10.2%
CCOC(=O)c1cc(C#N)c(N2CCCCC2)nc1-c1ccccc1 1.24%
COc1ccc(C(=O)Oc2cc(/C=N/NS(=O)(=O)c3ccc(C)cc3)ccc2OC)cc1 4.47%
CC(=O)c1ccc(Cc2ncc(C(F)(F)F)cc2Cl)s1 -6.84%
O=C(NC1CCC(O)CC1)c1ccc(S(=O)(=O)NCc2ccco2)cc1 (centres undefined) -0.49%
Cc1ccccc1NC(=S)Nc1cccc([N+](=O)[O-])c1 2.56%
CCN(CC)Cc1cc(C(C)=O)ccc1O -4.35%
COc1ccc(-c2cc(C(=O)n3cnc4ccccc43)c3ccccc3n2)cc1 0.93%
COc1ccc(CN2CCn3ncc(C(=O)Nc4ccc(Cl)cc4Cl)c3C2=O)cc1 -5.33%
CCOc1c(Cl)cc(/C=N/O)cc1OC -3.96%
COc1cc(CNCc2cccs2)cc(Br)c1OC -2.14%
CCCC(C)n1[nH]c(=O)c2c(C)cc(C)nc21 (centres undefined) 0.53%
COc1ccc(-c2c(C(C)=O)c(C)nc3sc4c(=O)n(-c5ccc(C)cc5)nnc4c23)cc1 11.3%
NC(=O)c1ccccc1NC(=O)c1ccccc1F 3.21%
COc1ccc(C2C(C(C)=O)=C(O)C(=O)N2c2nccs2)cc1 (centres undefined) -6.55%
Cc1ccc(/C=N\n2c(-c3ccccc3)n[nH]c2=S)s1 4.19%
CCOc1ccc2nc(SC(CC)C(=O)Nc3cc(C)on3)sc2c1 (centres undefined) -0.74%
Cc1ccc(C(=O)OC2=CC(=O)CC(C)(C)C2)cc1 -0.31%
O=C(Cc1ccc(S(=O)(=O)N2CCCC2)s1)NC1CCCCCC1 0.64%
CCSc1nnc(NC(=O)Cc2ccccc2OC)s1 2.36%
CCOc1ccc(-c2c(C)n([O-])c3c([n+]2=O)CCCC3)cc1 -6.29%
Cc1nn2c3ccccc3nc2n(C)c1=O 0.11%
Cc1cccc(CSc2nnc(NC(=O)CSc3nnc(C)s3)s2)c1 4.19%
O=C(NN1C(=O)C2C3C=CC(C4CC34)C2C1=O)c1ccc(Cl)cc1 (centres undefined) -4.12%
Cc1ccc(OCCCC(=O)N2CCOCC2)c(C)c1 -3.31%
CCOC(=O)C1CCc2nc3ccccc3c(=O)n21 (centres undefined) -9.86%
CCOC(=O)C(=O)Nc1nc(-c2ccccc2)c(CC)s1 2.06%
CCOC(=O)N1CCN(C(=O)CN(C2CCCCC2)S(C)(=O)=O)CC1 -1.82%
CCN(CC)c1nc(-c2ccccc2)cc(C(F)(F)F)c1C#N -3.86%
O=c1c2ccccc2nc2n1C(CSc1ccc(Cl)cc1)CN2 (centres undefined) 3.79%

inhibition, active:
c1ccc(-c2nccc(-c3ccc(-n4cnc5ccccc54)cc3)n2)nc1 100%
Cc1ccc(Cn2c(C)nc3c(c2=O)c2nc4ccccc4nc2n3Cc2ccco2)cc1 40.3%
Cc1c(Cl)c([N+](=O)[O-])nn1Cc1ccc(C(=O)N/N=C\c2cc(Cl)ccc2O)o1 31%
COc1ccc(-c2nn(-c3ccccc3)cc2C(=O)Nc2nc(CC(C)=O)ns2)cc1 45.9%
Cc1cc(N2C(=O)C(=O)/C(=C(/O)c3ccc(Cl)cc3)C2c2cccc(Br)c2)no1 (centres undefined) 40%
